Growth inhibition data for 18 compounds are collected here from PubChem BioAssay (NCI).

The structures appear in SMILES notation. This is part of a sample that, as a whole, favours compounds with a hit. Of some 79,000 tested, about 15% had one in any assay. Unmarked numbers belong to inactive results. The source made the active and inactive calls. No stated cut-off is given here; in the data, active means growth inhibition above about 70%; inactive means the rest.

Test [1] can be described thus: NCI Yeast Anticancer Drug Screen. Data for the rad50 strain (AID 155).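 Further: 0% = growth of vehicle-only cultures of the same strain.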 The note with it: S. cerevisiae rad50 strain growth inhibition; at 50.0 µM; stronger effect = higher value. Summed up:
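Growth of the mutant yeast was measured after compound exposure and referenced to vehicle-treated cultures.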

A short description of test [2]: NCI Yeast Anticancer Drug Screen. Data for the mec2-1 strain (AID 157). The conditions noted are these: S. cerevisiae mec2-1 strain, at 50.0 µM, stronger effect = higher value. Summed up:
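Using mec2-1 yeast: add compound, measure growth, express inhibition versus vehicle-treated cultures.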

Test [3] can be described thus: NCI Yeast Anticancer Drug Screen. Data for the sgs1 mgt1 strain (AID 161).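 Further: 0% = growth of cultures given vehicle only.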 The note with it: S. cerevisiae sgs1 mgt1 strain, at 50.0 µM, stronger effect = higher value. The gist of the method:
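Percent growth inhibition was derived by comparing compound-exposed mutant yeast with vehicle-exposed cultures. The strain carries alterations in DNA damage repair.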

Test [4] can be described thus: NCI Yeast Anticancer Drug Screen. Data for the cln2 rad14 strain (AID 165).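 Further: 0% = growth equal to vehicle treated cultures.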 The note with it: S. cerevisiae cln2 rad14 strain, at 50.0 µM, stronger effect = higher value. The gist of the method:
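Yeast strain cln2 rad14, bearing defects in cell cycle control and DNA repair, serves as the test system; values reflect growth inhibition compared with vehicle.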

Test [5] in a line: NCI Yeast Anticancer Drug Screen. Data for the bub3 strain (AID 167). The conditions noted are these: S. cerevisiae bub3 mutant strain, at 50.0 µM, stronger effect = higher value. The gist of the method:
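Whole-cell yeast assay. The mutant strain was incubated with compounds, and growth inhibition was determined by comparison with vehicle-treated cells.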

A short description of test [6]: NCI Yeast Anticancer Drug Screen. Data for the mlh1 rad18 strain (AID 175). The note with it: S. cerevisiae mlh1 rad18 strain growth inhibition; at 50.0 µM; stronger effect = higher value. Summed up:
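Steps: expose repair-defective yeast to compound; measure growth; express inhibition against vehicle-treated controls.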

Regarding `O=C1NC(N/N=C\c2ccccc2)=N/C1=C/c1ccc(Cl)cc1`, the growth inhibition in test [1] is 22.6%; in test [2] it was 0.75%; in test [3], 11.7%; in test [4] it was 17.8%; in test [5] it was 16.7%; in test [6], -1.85%.

As to `Cc1ccc(C)c(NC(=O)/C(=N\N)C(c2cnc3ccc([N+](=O)[O-])cc3n2)[N+](=O)[O-])c1` (stereo not drawn), the growth inhibition was 42.5% in test [1]; 27.2% in test [2]; 6.75% in test [3]; -35.2% in test [4]; 32.2% in test [5]; 28.6% in test [6].

`CCC/C(Cl)=N/OC(=O)Nc1cccc(F)c1`: the growth inhibition in test [1] is -2.75%; in test [2], -6.9%; in test [3], 90.8% (active); in test [4], 16.6%; in test [5], 45%; in test [6] it was 41.5%.

On to `COc1ccc(-c2nc3ccccc3c(=S)n2OC(C)=O)cc1`, for which the growth inhibition in test [1] was 68.5%; in test [2], 77.2% (active); in test [3], 82.1% (active); in test [4] it was 27.2%; in test [5], 90.2% (active); in test [6], 78.2% (active).

`CC(C)=CCc1c(OC(=O)c2c(C)cc(O)cc2O)cc(CO)c(CO)c1O`: the growth inhibition in test [1] was 5.1%; in test [2] it was 11.4%; in test [3], 30.4%; in test [4], 5.95%; in test [5], 8.65%; in test [6], -54.9%.

As to `COC(=O)C(=O)C(C(=O)C(=O)Nc1ccccc1OC)c1nc2ccc([N+](=O)[O-])cc2[nH]c1=O` (stereo not drawn), the growth inhibition in test [1] was 16.4%; in test [2] it was 19.4%; in test [3], 10.9%; in test [4], -19.6%; in test [5] it was 36.1%; in test [6], 21.6%.

As to `CCCCCCCCOC(=O)C12Oc3ccc(-c4ccc5c(c4O)C(O)=C4C(=O)CC(C)C(O)C4(C(=O)OCCCCCCCC)O5)c(O)c3C(O)=C1C(=O)CC(C)C2O` (stereo not drawn), the growth inhibition is 16.4% in test [1]; 2.95% in test [2]; 11.4% in test [3]; 7.6% in test [4]; 33.6% in test [5]; -54.6% in test [6].

Consider `COc1ccc(CC2C(=O)NC(=O)NC2=O)cc1OCc1ccccc1`, for which the growth inhibition was 14.7% in test [1]; -1.75% in test [2]; -14.1% in test [3]; -10% in test [4]; -17.4% in test [5]; -44.6% in test [6].

Regarding `C=C(C)C(=O)OC1CC2(C)OC(=CC2=O)C(C)CC2OC(=O)C(=C)C12` (stereo not drawn), the growth inhibition was 13.1% in test [1]; 18.1% in test [2]; 29% in test [3]; 25.2% in test [4]; 33.5% in test [5]; -34.6% in test [6].

On to `COc1cc(-c2nc(SC)nc3c2CCc2ccccc2-3)cc(OC)c1OC`, for which the growth inhibition in test [1] was -6%; in test [2] it was -5.85%; in test [3], 2.95%; in test [4], 10.9%; in test [5] it was 4.35%; in test [6], -20.2%.

Regarding `Cc1ccc(OC2CC(n3cnc4ncnc(Cl)c43)OC2Oc2ccc(C)cc2)cc1` (stereo not drawn), the growth inhibition in test [1] was 21%; in test [2], 2.1%; in test [3], 13.9%; in test [4] it was 8.4%; in test [5], 13%; in test [6], -33.8%.

Regarding `CO/C(N)=C(\C#N)N=Cc1ccc2ccccc2c1`, the growth inhibition in test [1] was 30.9%; in test [2], 14.3%; in test [3] it was 13.6%; in test [4], 19.1%; in test [5], 16.7%; in test [6], 40.5%.

For the compound `C/C=C1\NC(=O)[C@H]2CSSCCC=C[C@H](CC(=O)N[C@H](C(C)C)C(=O)N2)OC(=O)[C@H](C(C)C)NC1=O`, the growth inhibition in test [1] was 26.1%; in test [2] it was 35.4%; in test [3] it was 26.1%; in test [4], 51.6%; in test [5], 58.4%; in test [6], 33.5%.

With `CCOc1cc2c(cc1O)C=C[C@@H]1[C@@H]2CC[C@]2(C)[C@@H](O)CC[C@@H]12`, the growth inhibition was 33.8% in test [1]; 2.15% in test [2]; 53.8% in test [3]; 26.7% in test [4]; 18.7% in test [5]; 25.7% in test [6].

`O=C(O)COc1cc(-c2ccccc2F)nc2cc3c(cc12)OCO3`: the growth inhibition is 34.1% in test [1]; 22.5% in test [2]; 15.9% in test [3]; 7.9% in test [4]; -3.15% in test [5]; -18.1% in test [6].

On to `Cc1cc(N(CCC#N)CCC#N)ccc1/C=N/NC(=O)c1cc(Cl)ccc1O`, for which the growth inhibition is -1.8% in test [1]; -18.3% in test [2]; -40.8% in test [3]; -9.2% in test [4]; -23.7% in test [5]; -32% in test [6].

In the case of `C=C1C(=O)OC2CC(C)C3(O)CCC(=O)C3(C)CC12` (stereo not drawn), the growth inhibition was -14.8% in test [1]; -24.9% in test [2]; -5.2% in test [3]; 4.45% in test [4]; -18.4% in test [5]; -33.5% in test [6].

As to `O=C1c2c(O)cc(O)cc2OC(c2ccc(O)c(O)c2)C1O` (stereo not drawn), the growth inhibition in test [1] was 9.55%; in test [2], -23.6%; in test [3], 11.2%; in test [4], -0.65%; in test [5], -9.05%; in test [6], -18.7%.
